Whole data set: some 33,000 sequences, median “E-score (-0.5 to 0.5)” near -0.035, cut for the highest 2% near 0.35. This is one part of a sample in which the highest values are shown more often than they occur.

This test has as its target T1, Pdr3 (UniProt P33200).
T1 sequence: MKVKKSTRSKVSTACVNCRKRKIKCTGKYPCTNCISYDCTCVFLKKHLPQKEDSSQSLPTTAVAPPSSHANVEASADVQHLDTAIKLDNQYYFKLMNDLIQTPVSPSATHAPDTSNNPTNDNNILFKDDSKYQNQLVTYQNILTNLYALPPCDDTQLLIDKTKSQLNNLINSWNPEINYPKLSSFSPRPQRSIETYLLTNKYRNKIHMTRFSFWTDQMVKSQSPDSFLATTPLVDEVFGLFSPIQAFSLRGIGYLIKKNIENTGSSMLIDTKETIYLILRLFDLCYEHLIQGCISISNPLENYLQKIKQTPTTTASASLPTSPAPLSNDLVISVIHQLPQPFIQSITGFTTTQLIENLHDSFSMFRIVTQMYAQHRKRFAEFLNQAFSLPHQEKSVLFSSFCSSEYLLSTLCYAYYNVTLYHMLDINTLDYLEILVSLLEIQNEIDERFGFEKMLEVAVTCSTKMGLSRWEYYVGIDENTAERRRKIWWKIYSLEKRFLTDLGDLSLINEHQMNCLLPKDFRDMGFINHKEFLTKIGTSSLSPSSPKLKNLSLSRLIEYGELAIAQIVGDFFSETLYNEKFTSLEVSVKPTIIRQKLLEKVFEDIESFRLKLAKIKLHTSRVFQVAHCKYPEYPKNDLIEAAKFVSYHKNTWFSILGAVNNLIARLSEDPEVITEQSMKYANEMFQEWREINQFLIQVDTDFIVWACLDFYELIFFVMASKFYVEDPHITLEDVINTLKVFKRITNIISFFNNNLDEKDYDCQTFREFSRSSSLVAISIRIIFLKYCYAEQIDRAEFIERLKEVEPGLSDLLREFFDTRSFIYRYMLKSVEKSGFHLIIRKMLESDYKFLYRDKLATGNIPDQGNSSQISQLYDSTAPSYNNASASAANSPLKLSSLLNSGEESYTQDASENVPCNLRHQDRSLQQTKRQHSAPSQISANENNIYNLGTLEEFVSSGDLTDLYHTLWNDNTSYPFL
The test can be described thus: PBM E-score (8-mer binding enrichment) (E-score (-0.5 to 0.5)); higher = stronger / more preferred TF binding. The settings on record: protein concentration: 200 nM; construct: GST-full length. As to the method: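 Universal 'all 10-mer' protein binding microarrays (Agilent AMADID 015681) probed with GST-tagged S. cerevisiae TFs (full-length or DBD) made by in vitro transcription/translation (PURExpress), about 100-200 nM. Bound TF was detected with fluorescent anti-GST. Each ungapped 8-mer (which stands for itself and its reverse complement) is scored by the PBM enrichment score (E-score), a modified Wilcoxon-Mann-Whitney statistic from -0.5 to +0.5, computed with the Universal PBM Analysis Suite. Scale: above 0.35 generally sequence-specific binding.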
AAGCTATT: the “PBM E-score” value turned out to be -0.112.
Under AGCTAAAT stands -0.165; under AGTCTGCG, -0.259; under ACTCCGAA, 0.238.
In the case of ATACAGCG it was -0.116; in that of GGGGATTA, 0.162; in that of AAGGAAAT, 0.00091.
Under CCGGAGTA stands 0.367; under CTACAGCC, -0.129.
On to CGTCCGTA, for which the “PBM E-score” value is 0.176.
Under AGGCGGCG stands 0.0493; under ATTTCCCA, 0.0046; under TAATGCAA, -0.241.
In the case of GTTCCGGA it was 0.475; in that of CGGAATGC, 0.434; in that of CGCGCGCA, 0.347.
In the case of ACGGGATG it was 0.283.
In the case of AACGGAGA, the “PBM E-score” value was 0.243.
In the case of CTTCGACC it was 0.054; in that of AACCGGCA, 0.158; in that of CCGACGGC, 0.237.
Under CACGTGGA stands -0.0333; under AGCTGGAG, -0.163; under AAGGATAC, -0.00551.
CGCGGAGC: the “PBM E-score” value came to 0.445.
In the case of CCGGAATC it was 0.471.
Under CAAATGGC stands -0.156; under CGAGCGGA, 0.359; under AGTCGGCC, 0.13.
In the case of CCCTTCCC it was 0.0658; in that of ATTCGGAC, 0.275; in that of CGCAACTA, 0.0897.
For AATTCCTC, the “PBM E-score” value came out at 0.0037.
On to GCCGGACC, for which the “PBM E-score” value came to 0.303.
In the case of GCCGGGAA it was 0.304.
In the case of AGCGGACC it was 0.175; in that of TATGTCAA, 0.0343; in that of CGGGGAGA, 0.28.
Under CCCGGCCC stands 0.247; under CCATTCCG, 0.425.
Turning to GTGGGAAA, the “PBM E-score” value came out at -0.0227.
In the case of CGCCGGGA it was 0.382.
In the case of GTCAGAAC it was -0.132; in that of AGCGACGG, 0.258; in that of CGGAAAAC, 0.375.
In the case of CTGAGAAA it was -0.236; in that of CCGGGCAC, 0.364.
Take CCGGGTAC: the “PBM E-score” value was 0.303.
Under CTAATCTC stands -0.0806.
As for CGGGAATA, the “PBM E-score” value was determined as 0.331.
Under CCCAAGAA stands -0.0373; under ATCCGGGA, 0.313.
For GCCGGACA, the “PBM E-score” value was 0.315.
In the case of TTGGGAAA it was 0.0633.
Under TCGTACGA stands -0.293.
Under AGTTCCCA stands 0.16; under ATAACGGG, 0.0143.
AGTCCGAG: the “PBM E-score” value was 0.281.
Under CAGGATCC stands 0.0521; under CGTCGACC, 0.0668.
In the case of CAGAAGGC it was 0.0006; in that of AATCCGGG, 0.354.
Regarding AGAGAGTC, the “PBM E-score” value amounted to -0.249.
In the case of GATACGGC it was 0.014.
AGGAACTC: the “PBM E-score” value is 0.0544.
In the case of CGGGCGGA it was 0.383.
Under GCCGACGC stands 0.178; under ATCCGGCA, 0.255; under CCCTTCCA, -0.00559.
With GTCAAGGA, the “PBM E-score” value was -0.0724.
Under CCGCCACC stands 0.0657; under AATCCGGT, 0.294.
Under ATCCGTGG stands 0.428.
In the case of CGCCGGTA it was 0.13; in that of CTAGTCTC, -0.269.
Take ACGCCGCC: the “PBM E-score” value amounted to 0.0831.
Under CCACCCGA stands 0.216; under CCGGCCGG, 0.472; under GCGGAAAC, 0.415.
Under GGAACGCA stands 0.275; under ACGGGGAA, 0.204; under CAGTTCCC, 0.342.
As to ACCCGGCT, the “PBM E-score” value amounted to 0.24.
Under AGGCGAAC stands -0.114.
In the case of CCAATTAC, the “PBM E-score” value was -0.099.
AGTGTTCC: the “PBM E-score” value is 0.301.
For GGGAACCC, the “PBM E-score” value is 0.133.
Under CTATCAGC stands -0.156.
On to CGGGATCC, for which the “PBM E-score” value is 0.417.
Under AATCCCGA stands 0.358; under CACCCGCA, 0.115.
For the sequence TAACCGGA, the “PBM E-score” value is 0.308.
With CGGTCGAA, the “PBM E-score” value was 0.0584.
In the case of CGTTCCTC it was 0.194; in that of CAATCCCC, 0.0676.
Take ATTGTTCG: the “PBM E-score” value is 0.194.
Take CGGAGCCG: the “PBM E-score” value was 0.369.
For CGGAAACA, the “PBM E-score” value is 0.451.
Under ACCCATGC stands -0.0401; under GCGCCGCA, 0.151.
Turning to ACACGGAA, the “PBM E-score” value was determined as 0.438.
